High-throughput results deposited in PubChem BioAssay by National Center for Advancing Translational Sciences (NCATS).
Sampled rows, rich in hits. Any-hit rate of the full collection: about 11%.
NIH3T3 tox – kills NIH 3T3 cells | NIH 3T3 viability, CellTiter-Glo ATP luminescence, 48-72 h | Potency, µM (top dose mostly 96.7 µM), inactives show top-dose activity change, negative = cytotoxicity, most hits filed as inhibitors | 94,000 compounds, 4.3% hits; further: nearly all actives have a fitted effect of over 55% in size
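Viability of NIH 3T3 cells after 48 or 72 hr compound treatment at 37 °C was assessed by CellTiter-Glo, with luminescence imaged following a 10 min room-temperature step.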
HEK293 tox – cytotoxic compounds in HEK 293 cells; Potency, µM (highest dose often 115 µM), for the others: top-dose activity change, negative = cytotoxicity, most hits filed as inhibitors; HEK 293 viability, ATP luminescence (CellTiter-Glo), 48-72 h; 94,000 compounds, 6.6% hits; further: nearly all actives have a fitted effect of over 60% in size
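Read-out: CellTiter-Glo ATP luminescence. Cells: HEK 293, 250 cells/well. Exposure: 48 or 72 hr, 37 degree Celsius.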
Luciferase inh – inhibitors of firefly (Photinus pyralis) luciferase | P08659 | purified P. pyralis luciferase, luminescence, biochemical | Potency, µM (doses to about 115 µM), actives largely listed as inhibitors | 76,000 compounds, 2.5% hits | AID 1347043; further: nearly all actives have a fitted effect of over 65% in size
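FLuc 10nM, D-luciferin 10uM, ATP 10uM, Mg acetate 10mM, Tris acetate pH 7.5, Tween/BSA; cpd qHTS; enzyme added last; CCD luminescence.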
hNpr1 antagonist – blocks ANP-stimulated signaling of human Npr1 receptor | HEK293 hNpr1 GloSensor cGMP, ANP-stimulated luminescence | Potency, µM (doses to about 46.3 µM), without a hit: top-dose activity change, negative = inhibition, usual class: inhibitors | 76,000 compounds, 1.6% hits; calls by dose curve; further: nearly all actives have a fitted effect of over 60% in size
Target sequence (P16066 whole entry, looked up): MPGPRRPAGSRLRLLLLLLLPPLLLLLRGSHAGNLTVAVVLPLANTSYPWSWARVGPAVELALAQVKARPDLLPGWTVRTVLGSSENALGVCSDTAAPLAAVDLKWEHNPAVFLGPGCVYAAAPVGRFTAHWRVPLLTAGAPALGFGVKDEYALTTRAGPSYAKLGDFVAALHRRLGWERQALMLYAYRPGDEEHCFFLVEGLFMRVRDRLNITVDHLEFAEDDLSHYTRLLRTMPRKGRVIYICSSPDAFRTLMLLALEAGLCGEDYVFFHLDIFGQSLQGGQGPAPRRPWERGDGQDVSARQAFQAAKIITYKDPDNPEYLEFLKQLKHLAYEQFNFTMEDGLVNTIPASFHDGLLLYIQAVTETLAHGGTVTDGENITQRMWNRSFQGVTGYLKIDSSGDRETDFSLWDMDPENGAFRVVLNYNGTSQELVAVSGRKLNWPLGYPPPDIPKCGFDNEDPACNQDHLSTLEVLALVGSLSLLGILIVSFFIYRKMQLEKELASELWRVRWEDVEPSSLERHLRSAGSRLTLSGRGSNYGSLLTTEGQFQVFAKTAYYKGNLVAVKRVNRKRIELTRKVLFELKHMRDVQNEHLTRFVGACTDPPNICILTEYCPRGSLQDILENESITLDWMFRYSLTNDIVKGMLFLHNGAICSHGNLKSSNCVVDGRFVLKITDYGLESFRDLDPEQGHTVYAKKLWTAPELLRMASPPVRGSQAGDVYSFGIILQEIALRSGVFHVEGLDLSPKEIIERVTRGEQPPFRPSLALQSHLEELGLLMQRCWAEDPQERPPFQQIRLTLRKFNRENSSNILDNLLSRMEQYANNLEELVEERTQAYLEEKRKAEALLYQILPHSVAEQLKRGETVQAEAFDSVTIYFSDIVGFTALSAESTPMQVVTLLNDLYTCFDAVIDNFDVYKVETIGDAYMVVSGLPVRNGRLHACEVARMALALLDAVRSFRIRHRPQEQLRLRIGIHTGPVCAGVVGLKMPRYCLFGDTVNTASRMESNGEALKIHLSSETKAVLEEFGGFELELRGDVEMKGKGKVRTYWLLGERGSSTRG
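HEK293 cells stably expressing human Npr1 and cGMP GloSensor pGS-40F, loaded 2 h with 2% GloSensor reagent, given compound 30 min at room temperature. Luminescence read before and 20 min after 0.1 nM hNppA.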
* hit, by the source's call; i = inactive; ? = inconclusive; . = no result given; [ ] = remark or other dose. Unless noted, the call rests on the fitted dose curve; in most records, active means well fitted curve in the direction sought with a large enough effect; inconclusive means small, poorly fitted or top-dose-only effect, or another doubt; inactive means no such curve, though single readings can be large; an effect the other way counts as inactive or inconclusive. On the % scale 0 is the no-effect control and ±100 the full control effect; potency means the concentration at half of the fitted maximal effect.

SMILES | NIH3T3 tox | HEK293 tox | Luciferase inh | hNpr1 antagonist
Cc1noc(C)c1Cc1ccc(C(=O)N2[C@H]3CC[C@@H]2c2cnc(-c4ccccc4)nc2C3)o1 | ? | 40µM* | i | ?
CCCNC1CNC1 | -3%[369 µM] | -14%[460 µM] | . | .
COC(=O)c1sccc1NC(=O)N1[C@H]2CC[C@@H]1c1cncnc1C2 | i | i | i | 9%
CCNC(=O)NC[C@H]1C[C@@H]2CCN1C[C@@H]2c1cc(-c2ccc(N(C)C)cc2)nc(C)n1 | 100µM* | 100µM* | i | 7%[70.6 µM]
COc1cc2c(cc1CCc1ccccc1)N(C(=O)c1c[nH]c3ccccc13)CC21CCN(C(C)=O)CC1 | 22µM* | 25µM* | i | -19%
Cc1ncc2c(n1)C[C@@H]1CC[C@H]2N1S(=O)(=O)c1ccccc1C | -14% | -23% | i | 3%
O=C(NC[C@H]1C[C@@H]2CCN1C[C@@H]2CN1CCC(Cc2ccccc2)CC1)c1ccccc1 | 25µM* | 25µM* | i | 0%[70.6 µM]
O=C(c1cnccn1)N1C[C@@H]2C[C@H](C1)c1ccc(-c3cccc(C(F)(F)F)c3)c(=O)n1C2 | -5% | -12% | i | 6%
COc1cc2c(cc1OCc1ccccc1)NC(=O)C21CCN(Cc2c(C)noc2C)CC1 | ? | 25µM* | ? | ?
Cc1nc(-c2ccc(N(C)C)cc2)cc([C@H]2CN3CC[C@H]2C[C@@H]3CNCc2cccc(C#N)c2)n1 | 28µM* | 25µM* | ? | -21%
COc1ccc(OC)c(S(=O)(=O)NC[C@H]2C[C@@H]3CCN2C[C@@H]3c2cc(-c3ccc4ccccc4c3)nn2C)c1 | ? | ? | i | 1%
CCC(CC)c1cc([C@H]2CN3CC[C@H]2C[C@@H]3CNC2CCN(C)CC2)nc(-c2ccncc2)n1 | 18µM* | 14µM* | i | -8%
Cc1ccccc1-c1ccc2n(c1=O)C[C@H]1C[C@@H]2CN(C(=O)c2cccs2)C1 | ? | i | i | 5%[70.6 µM]
Cc1nc(-c2ccc(F)cc2)cc([C@H]2CN3CC[C@H]2C[C@@H]3CNS(=O)(=O)Cc2ccccc2)n1 | 79µM* | 35µM* | i | 4%
COc1cc2c(cc1OC1CCCC1)NC(=O)C21CCN(c2ncc(F)cn2)CC1 | 89µM* | 89µM* | i | -5%[70.6 µM]
Cc1ncc2c(n1)C[C@@H]1CC[C@H]2N1C(=O)CCCc1ccccc1 | -5% | i | i | 4%
O=C(c1cccs1)C1CCCN(Cc2cc3n(n2)CCNC3)C1 (stereo unspecified) | i | 0% | i | 4%
O=C(c1ccc(F)cc1)N1C[C@@H]2C[C@H](C1)c1c(/C=C/c3ccc(Cl)cc3)ccc(=O)n1C2 | ? | ? | i | -19%
COc1cc2c(cc1OCc1ccccc1)NC(=O)C21CCN(c2ccnc(C)n2)CC1 | ? | 28µM* | ? | ?
COc1cc2c(cc1OCc1ccccc1)N(C(=O)c1ccccc1OC)CC21CCN(C)CC1 | 28µM* | 79µM* | i | -2%
O=C(NC[C@H]1C[C@@H]2CCN1C[C@@H]2CN1CCOCC1)Nc1ccsc1 | -12%[174 µM] | -2%[172 µM] | i | 1%[70.6 µM]
COc1cc2c(cc1CCc1ccccc1)N(C(=O)CC(C)C)CC21CCN(C(C)=O)CC1 | ? | ? | i | 2%
CSc1ccc(-c2ccc(=O)n3c2[C@@H]2C[C@@H](CN(S(C)(=O)=O)C2)C3)cc1 | -1%[174 µM] | 1%[172 µM] | i | 5%[70.6 µM]
CC(C)NC(=O)OC[C@H]1C[C@@H]2CCN1C[C@@H]2c1cc(-c2ccc(F)cc2)nn1C | ? | 112µM* | i | -2%[70.6 µM]
CSc1ccc(-c2ccc(=O)n3c2[C@@H]2C[C@@H](CN(S(=O)(=O)c4cccs4)C2)C3)cc1 | -7% | ? | i | -2%
O=C(NC[C@H]1C[C@@H]2CCN1C[C@@H]2CN1CCC(Cc2ccccc2)CC1)Nc1ccccc1 | ? | 32µM* | i | -1%
COc1ccc(NC(=O)NC[C@H]2C[C@@H]3CCN2C[C@@H]3c2cc(-c3ccccc3Br)nc(C)n2)cc1 | ? | 79µM* | i | -5%
CCOC(=O)CN1C(=O)[C@@H]2[C@H](c3ccccc31)[C@@H](C(=O)OCC)[C@@H](c1ccccc1)N2C(=O)C1CC1 | -34% | ? | . | .
Cc1nc(-c2ccc(N(C)C)cc2)cc([C@H]2CN3CC[C@H]2C[C@@H]3CNC(=O)NC(C)C)n1 | 89µM* | ? | i | 1%[70.6 µM]
